# Reference: PubChem BioAssay
# A number with no mark means an inactive call. Entries that show only a call come without a potency. For some of these results: Potency and affinity values are given separately. Active and inactive are the calls of the source. Unless noted, the rule behind the calls is not given here.
# How the values were obtained:
# [1] = antimalarial activity against Dd2 strain (AID 2302;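 active = growth inhibition above 50% at the single 2 µM test dose, taken to imply half-maximal potency below 2 µM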); conditions: P. falciparum Dd2 in RBCs, LDH growth readout, 72 h; at 2 µM; active compounds read high
# [2] = HepG2 cytotoxicity, primary screen, cytotoxicity control for P. falciparum antimalarial project, cell-based, ATP luminescence (AID 2303;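 active = inhibition above 50%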); conditions: HepG2 viability, 24-48 h, at 10 µM, active compounds read high
# [3] = biological target: L-lactate dehydrogenase (Plasmodium falciparum (isolate CDC / Honduras)) (UniProt Q27743); test: PfLDH activity inhibition – cell lysate, 3D7 strain, counter-screen for P. falciparum growth inhibition project (AID 2304); conditions: P. falciparum 3D7 crude extract, LDH APAD/NBT absorbance; at 2 µM; active compounds read high
# Sequence of L-lactate dehydrogenase (Plasmodium falciparum (isolate CDC / Honduras)) (Q27743 whole entry, looked up): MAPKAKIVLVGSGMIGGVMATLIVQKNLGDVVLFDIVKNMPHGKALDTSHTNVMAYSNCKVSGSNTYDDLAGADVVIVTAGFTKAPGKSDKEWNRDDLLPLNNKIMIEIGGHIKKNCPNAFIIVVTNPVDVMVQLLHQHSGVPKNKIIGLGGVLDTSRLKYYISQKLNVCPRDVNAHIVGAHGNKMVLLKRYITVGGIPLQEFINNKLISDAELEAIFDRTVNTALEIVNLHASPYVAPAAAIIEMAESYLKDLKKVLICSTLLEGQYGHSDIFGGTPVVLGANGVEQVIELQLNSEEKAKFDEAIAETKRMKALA
# [4] = inhibition of 3D7 malaria parasite growth – strain 3D7 (AID 2306); conditions: P. falciparum 3D7 erythrocytic growth, LDH absorbance, 72 h; at 2 µM; active compounds read high
# [5] = biological target: Calcium-dependent protein kinase 1 (Plasmodium falciparum (isolate 3D7)) (UniProt P62344); test: PfCDPK1 kinase inhibitors, biochemical, TCAMS library (AID 1159585; cut-off not given, nearly all actives have IC50 up to about 0.98 µM;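 note: inhibitors leave more ATP so luminescence rises with inhibition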); conditions: recombinant PfCDPK1, Kinase-Glo ATP depletion luminescence
# Sequence of Calcium-dependent protein kinase 1 (Plasmodium falciparum (isolate 3D7)) (P62344 whole entry, looked up): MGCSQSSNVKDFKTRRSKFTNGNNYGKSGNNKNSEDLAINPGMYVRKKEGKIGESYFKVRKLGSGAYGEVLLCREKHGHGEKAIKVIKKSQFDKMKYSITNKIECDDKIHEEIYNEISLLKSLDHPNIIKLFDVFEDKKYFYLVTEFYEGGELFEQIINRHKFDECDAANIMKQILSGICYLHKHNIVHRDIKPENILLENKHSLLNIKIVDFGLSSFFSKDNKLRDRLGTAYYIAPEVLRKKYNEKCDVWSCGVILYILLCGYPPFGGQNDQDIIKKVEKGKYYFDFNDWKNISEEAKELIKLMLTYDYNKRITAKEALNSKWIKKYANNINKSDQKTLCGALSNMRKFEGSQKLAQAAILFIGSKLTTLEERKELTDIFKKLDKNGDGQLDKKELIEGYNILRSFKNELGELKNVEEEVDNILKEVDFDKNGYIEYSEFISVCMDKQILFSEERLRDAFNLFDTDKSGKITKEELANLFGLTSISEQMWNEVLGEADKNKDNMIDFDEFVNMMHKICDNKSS
# [6] = biological target: Plasmodium falciparum protein kinase 6 (PK6, PF3D7_1337100) (UniProt Q8IDW1); test: PfPK6 kinase inhibitors, biochemical, TCAMS library (AID 1159586); conditions: recombinant PfPK6, Kinase-Glo ATP depletion luminescence
# Sequence of Plasmodium falciparum protein kinase 6 (PK6, PF3D7_1337100) (Q8IDW1 1-305): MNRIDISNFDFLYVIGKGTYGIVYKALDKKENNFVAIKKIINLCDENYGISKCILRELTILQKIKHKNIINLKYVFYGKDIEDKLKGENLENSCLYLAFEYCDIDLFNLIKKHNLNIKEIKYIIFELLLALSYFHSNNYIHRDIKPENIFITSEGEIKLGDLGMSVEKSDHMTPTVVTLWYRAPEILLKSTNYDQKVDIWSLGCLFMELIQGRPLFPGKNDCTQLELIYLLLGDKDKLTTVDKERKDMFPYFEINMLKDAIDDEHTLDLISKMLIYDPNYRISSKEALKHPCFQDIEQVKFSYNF
# [7] = biological target: Protein kinase 7 (PK7), Plasmodium falciparum 3D7 (PF3D7_0213400) (UniProt Q7YTF7); test: inhibition of Plasmodium PK7 catalytic activity – biochemical, TCAMS antimalarial set, Kinase-Glo luminescence (AID 1159587); conditions: recombinant PfPK7, Kinase-Glo ATP depletion luminescence
# Sequence of Protein kinase 7 (PK7), Plasmodium falciparum 3D7 (PF3D7_0213400) (Q7YTF7 1-343): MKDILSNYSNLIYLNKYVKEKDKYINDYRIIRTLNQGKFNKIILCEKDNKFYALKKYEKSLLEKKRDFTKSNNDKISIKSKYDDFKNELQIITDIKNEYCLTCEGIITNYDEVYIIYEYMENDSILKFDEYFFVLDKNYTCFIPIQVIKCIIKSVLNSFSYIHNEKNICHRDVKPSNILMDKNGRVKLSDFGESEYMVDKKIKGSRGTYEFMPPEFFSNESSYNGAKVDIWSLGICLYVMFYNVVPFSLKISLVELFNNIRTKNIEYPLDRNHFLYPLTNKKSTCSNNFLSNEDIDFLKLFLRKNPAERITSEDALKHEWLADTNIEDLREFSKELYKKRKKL
# [8] = biological target: Calcium-dependent protein kinase 4 (Plasmodium falciparum (isolate 3D7)) (UniProt Q8IBS5); test: PfCDPK4 kinase inhibitors, biochemical, TCAMS library (AID 1159588; cut-off not given, nearly all actives have IC50 up to about 0.91 µM); conditions: recombinant PfCDPK4, Kinase-Glo ATP depletion luminescence
# Sequence of Calcium-dependent protein kinase 4 (Plasmodium falciparum (isolate 3D7)) (Q8IBS5 whole entry, looked up): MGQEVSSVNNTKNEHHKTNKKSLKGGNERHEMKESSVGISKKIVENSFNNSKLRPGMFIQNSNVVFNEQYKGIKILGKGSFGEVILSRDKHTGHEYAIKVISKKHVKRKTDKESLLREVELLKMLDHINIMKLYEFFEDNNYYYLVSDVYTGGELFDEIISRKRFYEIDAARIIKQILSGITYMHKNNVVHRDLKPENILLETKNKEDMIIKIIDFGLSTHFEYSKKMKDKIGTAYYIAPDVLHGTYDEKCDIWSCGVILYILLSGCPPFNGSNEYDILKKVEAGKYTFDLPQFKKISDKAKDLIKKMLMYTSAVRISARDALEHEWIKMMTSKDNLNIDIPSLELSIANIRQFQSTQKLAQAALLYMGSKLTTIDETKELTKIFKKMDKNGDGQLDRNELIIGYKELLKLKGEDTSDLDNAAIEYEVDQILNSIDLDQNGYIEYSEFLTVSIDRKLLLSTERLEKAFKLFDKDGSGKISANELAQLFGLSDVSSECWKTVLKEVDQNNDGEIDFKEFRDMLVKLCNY
Structure (SMILES),growth inhibition [1],inhibition [2],inhibition [3],growth inhibition [4],outcome [5],outcome [6],outcome [7],outcome [8]
O=C(Nc1ccc(CN2CCC(c3c[nH]c4ccc(O)cc34)CC2)cc1)c1ccc(-c2ccccc2)cc1,100% (active),33%,1%,100% (active),inactive,inactive,inactive,inactive
O=C(/C=C/c1ccc(Cl)c(Cl)c1)N1CCC(CN2[C@@H]3CC[C@H]2CC(c2c[nH]c4ccccc24)C3)CC1 (some centres undefined),66% (active),84% (active),-3%,100% (active),inactive,inactive,inactive,inactive
O=C(/C=C/c1cc(C(F)(F)F)ccc1F)N1CCC(CN2CCC(c3c[nH]c4ccccc34)CC2)CC1,14%,22%,-1%,96% (active),inactive,inactive,inactive,inactive
CC(Cc1ccc(Oc2ccc(Cl)cc2)cc1)NCC(O)c1cccc(Cl)c1 (centres undefined),98% (active),3%,-2%,99% (active),inactive,inactive,inactive,inactive
O=C(/C=C/c1c(Cl)cccc1Cl)NC1CCC(CN2[C@@H]3CC[C@H]2CC(c2c[nH]c4ccccc24)C3)CC1 (some centres undefined),18%,40%,-1%,95% (active),inactive,inactive,inactive,inactive
CC(Cc1ccc(OC2CCCCC2)cc1)NCC(O)c1cccc(Cl)c1 (centres undefined),99% (active),66% (active),-4%,99% (active),inactive,inactive,inactive,inactive
O=C(/C=C/c1ccc(Cl)c(Cl)c1)NC1CCC(CN2CCC(c3c[nH]c4cc(O)ccc34)CC2)CC1 (centres undefined),98% (active),18%,-10%,100% (active),inactive,inactive,inactive,inactive
COCCNCc1cccc(-c2ccc(CN(C(=O)Nc3ccccc3)C3CCN(Cc4ccccc4)CC3)cc2)c1,45%,25%,-4%,101% (active),inactive,inactive,inactive,inactive
